Sampled rows, rich in hits. Any-hit rate of the full collection: about 1.2%.
Rv3671c inh – Rv3671c serine protease inhibitors, primary screen, biochemical, fluorescence polarization, M. tuberculosis H37Rv. P9WHR9. inhibition, % at 5.96 µM. 320,000 compounds, 0.048% hits. AID 2606, 2010; in the data active means inhibition above about 38%;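 further: extracellular domain of Rv3671c used as enzyme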
UGM FP inh – M. tuberculosis UGM enzyme inhibitors, primary screen, biochemical, fluorescence polarization, single point; UDP-galactopyranose mutase (Mycobacterium tuberculosis (strain ATCC 25618 / H37Rv)), …; purified UGM, fluorescence polarization probe displacement; inhibition, % at 10 µM; 320,000 compounds, 0.06% hits; AID 504406, 2011; in the data active means inhibition above about 10%, passing the limit was not always enough; inconclusive means no clear call, values can overlap the other calls
Target sequence (P9WIQ1 whole entry, looked up): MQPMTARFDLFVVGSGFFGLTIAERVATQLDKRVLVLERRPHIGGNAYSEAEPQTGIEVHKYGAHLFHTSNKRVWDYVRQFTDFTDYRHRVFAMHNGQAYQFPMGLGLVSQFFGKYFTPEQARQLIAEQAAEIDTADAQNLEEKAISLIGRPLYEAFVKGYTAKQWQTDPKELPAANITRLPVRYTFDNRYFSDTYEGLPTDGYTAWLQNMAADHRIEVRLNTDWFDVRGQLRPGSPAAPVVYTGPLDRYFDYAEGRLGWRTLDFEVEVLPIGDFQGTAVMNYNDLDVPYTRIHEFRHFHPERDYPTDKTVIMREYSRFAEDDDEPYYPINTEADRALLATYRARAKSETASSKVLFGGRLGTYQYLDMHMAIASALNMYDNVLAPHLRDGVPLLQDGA
PrPC TRFRET – inhibitors of human cell surface prion protein PrPC, primary screen, cell-based, TR-FRET. TR-FRET read-out. 370,000 compounds, 0.43% hits. inhibition, % at 13.8 µM; in the data active means inhibition above about 24%
PriA SSB inh – inhibitors of Klebsiella pneumoniae PriA binding to SSB C-terminal tail, primary screen, biochemical, AlphaScreen | AlphaScreen SSBct-PriA binding, biotinylated peptide | inhibition, % at 33 µM | 430,000 compounds, 0.6% hits | AID 1272365, 2023; in the data active means inhibition mostly above about 37%, no sharp cut-off; inactive means mostly below about 20%
FadD28 binding – inhibitors of FadD28 bisubstrate probe binding, primary screen, biochemical, fluorescence polarization, single point; inhibition, % at 12.5 µM; Mycobacterium tuberculosis FadD28 fatty-acid-AMP ligase; 360,000 compounds, 0.22% hits; AID 588549, 2011; in the data active means inhibition above about 8.5%, passing the limit was not always enough; inconclusive means no clear call, values can overlap the other calls
PrP 5UTR inh – inhibition of PrP 5' UTR reporter expression; cell-based PrP 5' UTR mRNA reporter, plate reader; inhibition, % (concentration not given with the values); 340,000 compounds, 0.35% hits; in the data active means inhibition above about 52%
PrPC TRFRET cf – confirmation of inhibitors of cell surface human prion protein, confirmation, cell-based, TR-FRET. inhibition, % at 13.8 µM. AID 743200, 2013. cell surface PrPC level. 1,500 compounds, 65% hits. shares compounds with PrPC TRFRET; in the data active means inhibition above about 25%
LD9 tox – cytotoxicity in LD9 cells, cytotoxicity control for cell surface PrPc inhibitor project, cell-based, luminescence, high throughput. shares compounds with PrPC TRFRET. 1,500 compounds, 29% hits. inhibition, % at 13.8 µM. luminescence viability; in the data active means inhibition above about 9.5%
Numbers stand for hits; - = inactive; ? = inconclusive; . = no result given.

SMILES | Rv3671c inh | UGM FP inh | PrPC TRFRET | PriA SSB inh | FadD28 binding | PrP 5UTR inh | PrPC TRFRET cf | LD9 tox
N=c1c2c(-c3ccccc3)c(-c3ccccc3)n(Cc3ccco3)c2ncn1CCCn1ccnc1 | - | - | 26.9 | - | - | - | - | 19.4
O=C(Nc1ccc2c(c1)OCO2)c1ccc2sc([C@@H]3O[C@H](CO)[C@@H](O)[C@H]3O)nc2c1 | . | . | 25 | . | - | . | - | -
CN(C)S(=O)(=O)c1cccc(-c2nn(-c3ccccc3)cc2/C=C(/C#N)C(=O)NCc2ccco2)c1 | - | - | 28.9 | - | - | - | - | -
NS(=O)(=O)c1cccc(NC(=O)CSc2ncnc3ccccc23)c1 | - | - | 37 | - | - | - | 36 | -
COCCn1c(SCC(=O)Nc2cccc(NC(C)=O)c2)nc2c([nH]c3ccccc32)c1=O | - | - | 28.6 | - | - | - | - | -
CCN(CC)S(=O)(=O)c1ccc(NC(=O)CSc2ncnc3ccccc23)cc1 | - | - | 47 | - | - | - | 60 | -
Cc1ccc(/C=C2\SC(N3CCCC3)=NC2=O)cc1 | - | - | - | . | . | . | . | .
O=C(c1ccc(Cl)cc1)N1C2CCC1CC(S(=O)(=O)c1ccccc1)C2 (centres undefined) | . | . | . | - | . | . | . | .
CCCN(CCC)c1ccc(C(=S)N2CCN(C(=S)Nc3ccccc3)CC2)cc1 | . | . | . | - | . | . | . | .
O=C(NCCN1Cc2ccccc2C1=O)c1cccs1 | - | - | - | - | - | - | . | .
CC(=O)CSc1nc(-c2cccs2)c(C#N)c(=O)[nH]1 | . | . | 91.0 | - | - | - | 98.6 | -
N#C/C(=C(/O)C(Cl)c1ccccc1)c1nc2ccccc2s1 (centres undefined) | - | - | 43.2 | - | - | - | 37.7 | -
O=C(NCCn1ccnc1-c1ncccn1)NC1CCCCC1 | . | . | . | - | . | . | . | .
Nc1c(C(=O)O)ccc2c1C(=O)c1ccccc1C2=O | - | - | - | - | - | - | . | .
CCCN1CCCc2cc(CCNC(=O)C(=O)NCc3ccccc3Cl)ccc21 | . | . | . | - | . | . | . | .
Cn1c(N2CCCCC2)nc2c1c(=O)n(Cc1cccc(Br)c1)c(=O)n2C | . | . | . | - | - | - | . | .
COc1ccccc1-c1n[nH]c(=S)n1-c1ccccc1 | - | - | 48.4 | - | - | - | 61.1 | -
COc1cc(C(=O)Nc2ccc3c(c2)OCO3)ccc1-n1cnnn1 | - | - | 45 | - | - | - | 32 | -
CC(C)N1CCC(CNC(=O)c2cccc(C(F)(F)F)c2)CC1 | . | . | . | - | . | . | . | .
COc1ccccc1NS(=O)(=O)c1cccc(NC(=O)Nc2ccc(Cl)cc2)c1 | - | - | 45.0 | - | 31.3 | - | - | -
C#CCNS(=O)(=O)c1ccc(F)cc1Br | . | . | - | - | - | - | . | .
Nc1nc2ccc(Cl)cc2cc1C(=O)NCc1ccccc1Br | . | . | 48.7 | . | . | . | 80.7 | -
CC(=O)Oc1ccc(-c2ccc(C(=O)Nc3cccc(S(=O)(=O)N4CCOCC4)c3)cc2)cc1 | - | - | 24.9 | - | - | - | - | -
O=C(c1ccno1)N1CCSC(c2ccco2)CC1 (centres undefined) | . | . | . | - | . | . | . | .
COC(=O)N1CCc2ccc(NC(=O)CSc3ccc(F)cc3)cc2C1 | . | . | . | - | . | . | . | .
SMILES | Rv3671c inh | UGM FP inh | PrPC TRFRET | PriA SSB inh | FadD28 binding | PrP 5UTR inh | PrPC TRFRET cf | LD9 tox
CN(Cc1ccco1)S(=O)(=O)c1ccc(C(=O)Nc2nnc(-c3ccc(F)cc3)o2)cc1 | . | . | . | - | . | . | . | .
Cc1cnc(C=NNC(N)=S)c2cccc(N)c12 | . | . | - | - | - | - | . | .
CCOP(=S)(OCC)Oc1ccc2c(C)c(Cl)c(=O)oc2c1 | . | . | 67.6 | - | - | . | 36.5 | -
CCCCOc1ccc(C(O)=C2C(=O)C(=O)N(Cc3cccnc3)C2c2ccncc2)c(C)c1 (centres undefined) | . | . | . | - | . | . | . | .
O=C1NC(Cc2ccccc2)C(=O)Nc2ccc(Br)cc21 (centres undefined) | - | - | 25.5 | - | - | - | - | -
CCc1cc2cccc(C)c2nc1SCC(=O)N1CCN(C(=O)c2ccco2)CC1 | - | - | 25.0 | - | - | - | 59.2 | -
O=C(Nc1ccc(F)cc1F)C(=O)NC1CCCCC1 | . | . | . | - | . | . | . | .
CCOC(=O)c1nn(-c2ccccc2Cl)c(=O)cc1OCC(=O)Nc1cc(OC)ccc1OC | . | . | . | - | . | . | . | .
Cc1nc2scc(C)n2c(=O)c1NC(=O)c1ccc2ccccc2n1 | . | . | . | - | . | . | . | .
Cn1c(N2CCC(C(N)=O)CC2)nc2c1c(=O)n(Cc1ccc(Br)cc1)c(=O)n2C | - | - | 26 | - | - | - | 29 | -
CCSCCOC(=O)C1=C(C)N(C)C(=O)NC1c1cc(OC)ccc1OC (centres undefined) | - | - | 42.7 | - | - | - | 29.7 | -
O=C1C(=O)N(CCCn2ccnc2)C(c2ccc(Cl)cc2)/C1=C(\O)c1ccc2c(c1)OCCO2 (centres undefined) | - | - | 32 | . | - | - | - | -
Cc1ccc(Cn2c(Cc3ccccc3)nc3ccccc32)cc1 | - | - | 76.5 | - | - | - | - | -
CNc1sc(C(=O)c2ccc(F)cc2)c(N)c1-c1nc2ccccc2s1 | - | - | - | - | - | - | . | .
Cc1nnc(NC(=O)CCN2C(=O)c3ccccc3S2(=O)=O)s1 | . | . | . | - | . | . | . | .
O=C(Nc1ccc(N2CCN(C(=O)c3ccccc3)CC2)cc1)c1ccc([N+](=O)[O-])o1 | . | . | 26.2 | - | - | - | - | 93.4
